This passage reports outcome and AC50 results from PubChem BioAssay (EPA / NIEHS).

Calls of active or inactive are those of the source. Rule for the calls: active = hit-call score of the fitted dose curve at least 0.9, where 1 is the maximum; inactive = score below 0.9.

Read-out in the assay: Potassium channel subfamily K member 1 (KCNK1), KCNK1 (gene 3775)
The assay can be described thus: LTEA_HepaRG_KCNK1: Life Technologies and Expression Analysis (LTEA) Assay for Potassium channel subfamily K member 1 (KCNK1) using HepaRG (AID 2283511). The note with it: mRNA level, 48 h; actives raise or lower the signal. Here is the method: LTEA_HepaRG is a cell based, multiplexed-readout assay that uses HepaRG, a human liver cell line, with measurements taken at 48 hours after chemical dosing on a 96-well plate.LTEA_HepaRG_KCNK1 is one of 102 assay component(s) measured in the LTEA HepaRG cell culture assay. It is a marker of Hyperplasia.Data from the assay component LTEA_HepaRG_KCNK1 was analyzed into 1 endpoint. This assay endpoint, LTEA_HepaRG_KCNK1, was analyzed with bidirectional fitting relative to DMSO as the negative control and baseline of activity. Using a type of inducible reporter, measures of mRNA induction for gain or loss-of-signal activity can be used to understand regulation of transcription factor activity. To generalize the intended target to other relatable targets, this assay endpoint is annotated to the ion channel intended target family, where the subfamily is potassium channel.
A total of 1060 chemcials from the ToxCast library were tested in eight-point concentration-response experiments. Cell culture and cytotoxicity assays were conducted at Thermo Fisher Scientific's Custom Services facility (Madison, WI). A single lot of human HepaRG cells (Thermo Fisher Scientific, Frederick, MD) was used for the cell culture experiments. 96-well format collagen type I coated plates of human HepaRG cells were prepared using established methods. Briefly, cryopreserved HepaRG cells were thawed, plated at a density of approximately 100,000 cells/well in HepaRG Thaw, Plate, and General Purpose media (HPRG770, Thermo Fisher Scientific), and incubated for 48 hours. 0.5% DMSO was selected as vehicle control to balance the requisite need of DMSO in HepaRG cultures to maintain differentiation (for example, baseline metabolism, proportions of hepatocytes vs. cholangiocytes), while enabling further hepatic receptor pathway activation (for example, PXR and CAR) in response to chemical exposure. 48 hours after plating, the culture medium was replaced with HepaRG Serum-Free Incudtion Media. Cells were exposed to each test chemical in duplicate and maintained in CO2 incubators for another 48 hours. Chemical plates were thawed to room temperature and 200x concentrations of treatment groups were prepared. 8-point conentration-reponse curves were made with the highest exposure at 100 uM, followed by half-log dilutions, all in 0.5% DMSO. Each test plate contained variouse controls, induction positive controls (1mM phenobarbital), cytotoxicity positive controls ([…] aflatoxin B1), vehicle controls (0.5% DMSO), and total lysis controls (0.5% DMSO). Cell morphology images were taken using an Essen IncuCyte FLR automated microscope, with six 96-well plates imaged in about 24 minutes. Images were captured and exported and JPEG files. Spent culture media was transfered to black-well plates for the LDH assay, and remaining media was sorted at -80 C for later use. Cells were treated with RLT buffer and frozen until shipped for gene expression analysis. Total RNA was isolated from the cell suspension in 75 uL of Buffer RLT (Qiagen, Germantown, MD 20874) by Quintiles/Expression Analysis (Durham, NC) using a custom isolation procedure. Total RNA from each plate well was transferred to a preamplification plate. Fluidigm's 96.96 Dynamic ArrayTM (Fluidigm, Amsterdam, the Netherlands) technology was used for gene expression analyses by quantitative reverse transcription polymerase chain reaction (qRT-PCR, performed by Quintiles/Expression Analysis, Durham, NC)89. Standard TaqManTM Assays (Applied Biosystems/ThermoFisher Scientific, Foster City, CA) were used to assess the expression of 93 genes selected based on their selectivity and sensitivity to important hepatic receptors known to be modulated by environmental chemicals; importance in human hepatocyte functionality; and hepatotoxicity. […]
For `Oc1ccc(Cl)cc1Cl`, the call was inactive.

Regarding `CN(C)c1nc(=O)n(C2CCCCC2)c(=O)n1C`, the result was inactive.

For the compound `COc1ccc(O)c(C(C)(C)C)c1`, the compound was classed as inactive.

In the case of `O=C(O)C(F)(F)C(F)(F)C(F)(F)C(F)(F)C(F)(F)C(F)(F)C(F)(F)C(F)(F)C(F)(F)F`, the compound was classed as inactive.

`Cc1ccccc1CO[C@@H]1C[C@@]2(C(C)C)CC[C@]1(C)O2`: the compound was called inactive.

With `Clc1ccc(C(Cl)(Cl)Cl)cc1`, the outcome was inactive.

As for `O=S(=O)(O)C(F)(F)C(F)(F)C(F)(F)C(F)(F)F`, the compound was classed as inactive.

Consider `C[C@]12CCC(=O)C=C1CC[C@@H]1[C@@H]2CC[C@]2(C)C(=O)CC[C@@H]12`, for which the result was inactive.

For `O=NN(c1ccccc1)c1ccccc1`, the compound was called inactive.

Regarding `CCC(=O)O[C@H]1CC[C@H]2[C@@H]3CCC4=CC(=O)CC[C@]4(C)[C@H]3CC[C@]12C`, the call was inactive.

For `c1ccc(-c2ccccc2)cc1`, the result was inactive.

As to `Clc1ccc(Cl)cc1`, the call was inactive.

Consider `Nn1cnnc1`, for which the outcome was inactive.

`CC1=C2C[C@H]3[C@@H](CC=C4C[C@@H](O)CC[C@@]43C)[C@@H]2CC[C@]12O[C@@H]1C[C@H](C)CN[C@H]1[C@H]2C`: the call was inactive.

Take `Cc1ccccc1[N+](=O)[O-]`: the result was inactive.

Consider `CC(c1ccc(O)cc1)(c1ccc(O)cc1)c1ccc(O)cc1`, for which the compound was classed as inactive.

By AC50 is commonly meant the concentration giving half of the maximal activity seen. In the case of `O=C(O)C(F)(F)C(F)(F)C(F)(F)C(F)(F)C(F)(F)C(F)(F)C(F)(F)C(F)(F)F`, the AC50 was 76 µM (active).

For the compound `CC(C)(c1ccccc1)c1ccc(O)cc1`, the compound was called inactive.

For `CCOCCOC(C)=O`, the compound was called inactive.

In the case of `CCCCCCCCCc1ccc(O)cc1`, the compound was called inactive.

Regarding `Cc1ccccc1O`, the compound was classed as inactive.

Regarding `ClC(Cl)=C(c1ccc(Cl)cc1)c1ccc(Cl)cc1`, the outcome was inactive.

Turning to `CC(C)C(=O)OCC(C)(C)C(OC(=O)C(C)C)C(C)C` (stereo not given), the call was inactive.

For the compound `Cc1cccc(C)c1N`, the compound was called inactive.

Turning to `CC(C)(O)C(=O)Nc1ccc([N+](=O)[O-])c(C(F)(F)F)c1`, the AC50 is 0.052 µM (active).

For the compound `CCC(C)c1cc([N+](=O)[O-])cc([N+](=O)[O-])c1O` (stereo not given), the AC50 was 27.5 µM (active).

Take `Nc1ccc(-c2ccc(N)cc2)cc1`: the compound was classed as inactive.

For the compound `Cc1cccc([N+](=O)[O-])c1`, the result was inactive.

On to `ClC1=C(Cl)[C@]2(Cl)[C@@H]3[C@@H](Cl)[C@H]4O[C@H]4[C@@H]3C1(Cl)C2(Cl)Cl`, for which the outcome was inactive.

Consider `CCC(C)(CC)c1cc(NC(=O)c2c(OC)cccc2OC)on1`, for which the outcome was inactive.

Regarding `C=CC(=O)NCNC(=O)C=C`, the compound was classed as inactive.

As for `CCSC(=O)N(CC)C1CCCCC1`, the outcome was inactive.

`C1CC2OC2CC1C1CO1` (stereo not given): the call was inactive.

Turning to `Cc1cc(-c2ccc(N)c(C)c2)ccc1N`, the outcome was inactive.

For the compound `Oc1ccc(C(c2ccc(O)cc2)(C(F)(F)F)C(F)(F)F)cc1`, the result was inactive.

On to `Cc1cc(O)ccc1Cl`, for which the compound was classed as inactive.

On to `CCCCCCOC(=O)c1ccccc1C(=O)OCCCCCC`, for which the outcome was inactive.

`O=C(NC(=O)c1cc(F)c(F)cc1Cl)Nc1cc(F)ccc1N1CCC(C(=O)O)CC1`: the compound was classed as inactive.

Consider `CCCN(CCC)N=O`, for which the call was inactive.

For `ClC1=C(Cl)[C@]2(Cl)[C@@H]3[C@@H]4C[C@@H]([C@H]5O[C@@H]45)[C@@H]3[C@@]1(Cl)C2(Cl)Cl`, the outcome was inactive.
